Values without a mark were called inactive. The list shows a part of the results. Activity calls are given as the source filed them.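 How the source made its calls, unless noted: active means inhibition above the hit cutoff set in the earlier primary screen (cut at about 27% in these data); inactive means the rest.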
Legend:
[1] = molecular target: Protein phosphatase methylesterase 1 (Homo sapiens) (UniProt Q9Y570); experiment: PME-1 inhibitor activity retest, confirmation, biochemical, fluorescence polarization, FP-Rh probe, triplicate (AID 2171); settings: recombinant PME-1, FP-Rh probe fluorescence polarization; at 5.9 µM; stronger effect = higher value
[2] = molecular target: Bcl-2-like protein 1 (Homo sapiens) (UniProt Q07817); experiment: Bcl-xL inhibitors blocking Bim BH3 binding, confirmation, counter-screen for MCL1 inhibitor project, biochemical, fluorescence polarization (AID 2166;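 active means inhibition above a cutoff equal to the mean inhibition of all tested compounds plus 3 SD, cut at about 30% in these data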); settings: GST-Bcl-xL / FITC-Bim BH3 peptide FP binding; at 10.9 µM; stronger effect = higher value
[3] = growth loss of phage-infected E. coli expressing H. pylori AddAB, confirmation, AddAB inhibitor project, absorbance, E. coli V3065, T4 phage, triplicate (AID 488942;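 active means mean inhibition above a set limit taken from the earlier primary screen, cut at about 13% in these data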); settings: OD, at 11.9 µM, stronger effect = higher value
[4] = growth loss of RecBCD+ E. coli with mutant T4 phage, counter-screen for AddAB inhibitor project, absorbance, V66 E. coli (AID 488955;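 active means mean inhibition above the mean of solvent-only control wells plus 3 SD, cut at about 4% in these data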); settings: OD growth, at 11.9 µM, stronger effect = higher value
[5] = bacterial viability inhibition counter-screen, confirmation, counter-screen for AddAB inhibitor project, absorbance (AID 488956; in the data active means inhibition above about 25%); settings: absorbance (AddAB counterscreen), at 11.9 µM, stronger effect = higher value
[6] = growth loss of phage-infected RecBCD+ E. coli, confirmation, RecBCD inhibitor project, absorbance, E. coli V66, T4 gene 2 phage (AID 651982;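 active means mean inhibition over triplicates exceeding the hit threshold derived in the original primary screen, cut at about 11% in these data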); settings: E. coli V66 + T4 2- phage, growth OD; at 11.9 µM; stronger effect = higher value
[7] = E. coli viability inhibition, counter-screen for RecBCD inhibitor project, absorbance, high throughput (AID 651983; in the data active means inhibition above about 20%); settings: absorbance (OD) growth, at 11.9 µM, stronger effect = higher value
[8] = growth loss of phage-infected AddAB-carrying E. coli, confirmation, counter-screen for RecBCD inhibitor project, absorbance, E. coli V3065, T4 phage (AID 651984;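 active means mean inhibition above the solvent-only control wells' mean plus 3 SD, cut at about 22% in these data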); settings: E. coli expressing H. pylori AddAB + T4 phage, OD growth; at 11.9 µM; stronger effect = higher value
[9] = molecular target: Glutathione S-transferase omega-1 (Homo sapiens) (UniProt P78417); experiment: GSTO1 inhibitor hit confirmation, counter-screen for RBBP9 inhibitor project, biochemical, fluorescence polarization, triplicate (AID 2176;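 active means inhibition above the primary screen's cutoff, its mean inhibition plus 3 SD, cut at about 35% in these data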); settings: recombinant GSTO1, probe fluorescence polarization; at 5.96 µM; stronger effect = higher value
[10] = molecular target: Oxytocin receptor (Homo sapiens) (UniProt P30559); experiment: human OXTR agonists, confirmation, fluorescence, CHO-OTR cells, triplicate (AID 434963;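 active means mean activation above about 20% derived from the earlier single-dose screen, limit read from the data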); settings: Fluo-8 calcium fluorescence, agonist, at 3 µM, stronger effect = higher value
[11] = molecular target: Vasopressin V1a receptor (Homo sapiens) (UniProt P37288); experiment: V1a receptor agonists, calcium signal, counter-screen for OXTR agonist project, triplicate, fluorescence, CHO-V1R cells (AID 434991;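 active means mean activation over triplicate exceeds the hit threshold set in the earlier primary screen, cut at about 20% in these data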); settings: Fluo-8 calcium fluorescence, at 3 µM, stronger effect = higher value
Vasopressin V1a receptor (Homo sapiens), sequence (P37288 whole entry, looked up): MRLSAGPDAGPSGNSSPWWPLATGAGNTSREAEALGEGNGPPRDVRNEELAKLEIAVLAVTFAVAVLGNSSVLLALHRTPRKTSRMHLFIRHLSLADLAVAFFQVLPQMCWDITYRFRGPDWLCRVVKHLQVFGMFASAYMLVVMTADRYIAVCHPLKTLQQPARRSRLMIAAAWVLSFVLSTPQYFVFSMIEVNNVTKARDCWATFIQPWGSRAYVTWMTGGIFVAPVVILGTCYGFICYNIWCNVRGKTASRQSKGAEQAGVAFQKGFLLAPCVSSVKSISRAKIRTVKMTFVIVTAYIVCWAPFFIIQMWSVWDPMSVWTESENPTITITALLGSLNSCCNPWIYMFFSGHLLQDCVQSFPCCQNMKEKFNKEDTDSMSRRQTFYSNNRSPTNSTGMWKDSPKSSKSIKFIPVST

Protein phosphatase methylesterase 1 (Homo sapiens), sequence (Q9Y570 whole entry, looked up): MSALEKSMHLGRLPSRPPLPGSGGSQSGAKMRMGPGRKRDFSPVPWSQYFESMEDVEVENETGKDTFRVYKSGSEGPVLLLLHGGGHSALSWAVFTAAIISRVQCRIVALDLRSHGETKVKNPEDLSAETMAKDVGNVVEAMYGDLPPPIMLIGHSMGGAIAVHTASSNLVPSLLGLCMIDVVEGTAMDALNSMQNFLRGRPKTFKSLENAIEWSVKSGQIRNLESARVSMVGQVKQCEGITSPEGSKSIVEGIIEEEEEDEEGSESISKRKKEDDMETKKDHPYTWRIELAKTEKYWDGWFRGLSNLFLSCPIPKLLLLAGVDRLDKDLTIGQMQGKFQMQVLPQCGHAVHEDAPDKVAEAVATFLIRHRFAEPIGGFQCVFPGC
Oxytocin receptor (Homo sapiens), sequence (P30559 whole entry, looked up): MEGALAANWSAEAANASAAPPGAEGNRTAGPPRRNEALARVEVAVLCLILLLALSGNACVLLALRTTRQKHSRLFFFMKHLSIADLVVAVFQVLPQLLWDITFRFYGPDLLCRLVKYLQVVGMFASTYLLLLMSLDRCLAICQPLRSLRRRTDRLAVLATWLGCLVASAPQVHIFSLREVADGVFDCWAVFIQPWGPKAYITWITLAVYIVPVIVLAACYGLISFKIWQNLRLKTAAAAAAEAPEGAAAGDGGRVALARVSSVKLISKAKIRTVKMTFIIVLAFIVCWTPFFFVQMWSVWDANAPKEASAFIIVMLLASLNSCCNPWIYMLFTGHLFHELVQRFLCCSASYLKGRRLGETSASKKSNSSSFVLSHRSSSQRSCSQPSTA
Glutathione S-transferase omega-1 (Homo sapiens), sequence (P78417 whole entry, looked up): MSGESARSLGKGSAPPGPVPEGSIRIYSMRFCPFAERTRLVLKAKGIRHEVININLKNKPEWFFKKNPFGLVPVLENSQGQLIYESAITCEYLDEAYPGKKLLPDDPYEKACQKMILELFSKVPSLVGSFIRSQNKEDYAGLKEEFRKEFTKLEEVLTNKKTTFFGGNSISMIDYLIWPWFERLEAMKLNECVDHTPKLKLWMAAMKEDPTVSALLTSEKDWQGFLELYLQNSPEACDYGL
Bcl-2-like protein 1 (Homo sapiens), sequence (Q07817 whole entry, looked up): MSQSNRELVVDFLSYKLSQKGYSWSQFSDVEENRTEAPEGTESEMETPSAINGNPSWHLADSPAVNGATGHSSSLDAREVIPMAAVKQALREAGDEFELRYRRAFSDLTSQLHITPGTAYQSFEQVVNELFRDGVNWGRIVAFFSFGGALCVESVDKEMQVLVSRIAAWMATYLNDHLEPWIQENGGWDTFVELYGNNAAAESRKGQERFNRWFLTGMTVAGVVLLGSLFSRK

Oc1c(Br)c(Br)c(Br)c(Br)c1Br
inhibition [1]: 84.2% (active)

O=[N+]([O-])c1ccc(NCc2ccccc2)c2nonc12
inhibition [1]: 50.5% (active)

COc1cccc(N2C(=O)NC(=O)/C(=C\c3cn(C)c4ccccc34)C2=O)c1
inhibition [2]: 189% (active)

CC(C)C(=O)c1cn(Cc2ccccc2C#N)c2ccccc12
inhibition [1]: 62.8% (active)

COc1ccc(-n2c(/C=C/c3ccc(O)c(O)c3)nc3ccccc3c2=O)cc1
inhibition [1]: -10.6%

NP(=O)(OCCCc1ccccc1)Oc1ccccc1Cl (configuration not stated)
inhibition [1]: 86.4% (active)

O=[N+]([O-])c1cnc2ccc3ccccc3c2c1
inhibition [3]: 103% (active)
inhibition [4]: 21.8% (active)
inhibition [5]: 63.5% (active)
inhibition [6]: 18.2% (active)
inhibition [7]: 20.3% (active)
inhibition [8]: 76.8% (active)

Cc1cc(Br)c(NC(=O)CN2CC=C(c3ccccc3)CC2)c(Br)c1
inhibition [1]: 44.9% (active)

CN(C)S(=O)(=O)c1cc(C(=O)N2CCC(C(=O)O)(c3ccccc3)CC2)ccc1Cl
inhibition [3]: 85.5% (active)
inhibition [4]: 1.24%
inhibition [5]: 26.1% (active)

O=C(O)COc1ccccc1/C=C1\C(=O)NC(=O)N(CCC2=CCCCC2)C1=O
inhibition [9]: 9.09%

CCCCn1c(C)c(C(=O)OCC)c2c(CN3CCCC3)c(O)ccc21
inhibition [1]: 10.3%

N#Cc1ccccc1Cn1cc(C(=O)C2CC2)c2ccccc21
inhibition [1]: 66.3% (active)

CC(Cc1ccccc1)NCCC(c1ccccc1)c1ccccc1 (configuration not stated)
activation [10]: 11.2%
activation [11]: 4.33%

CC1Oc2cc3c(-c4c(O)cc(O)c5c(O)c6c(cc45)OC(C)C(C)C6=O)c(O)cc(O)c3c(O)c2C(=O)C1C (configuration not stated)
inhibition [1]: 53.6% (active)
